This is part of a sample that, as a whole, favours compounds with a hit. Of some 83,000 tested, about 20% had one in any assay.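 Results are percent growth after 48 hours of single-concentration exposure. 100 means growth as in untreated cells, lower positive values show inhibition; negative values down to -100 show cell death.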 Unmarked numbers belong to inactive results. Calls of active or inactive are those of the source. The calls were made as follows: active = growth percent below 10; inactive = the rest.
Key:
Test in all cases: NCI-60 one-dose screen, 48 h (100 = growth as untreated, 0 = no growth, -100 = all killed)
Details in all cases: 10 µM unless noted
NCI-H23 lung = tested on: NCI-H23 lung
NCI-H226 lung = tested on: NCI-H226 lung
NCI-H322M lung = tested on: NCI-H322M lung
HOP-62 NSCLC = tested on: HOP-62 NSCLC
NCI-H460 lung = tested on: NCI-H460 lung
HOP-92 NSCLC = tested on: HOP-92 NSCLC
NCI-H522 lung = tested on: NCI-H522 lung
A549/ATCC NSCLC = tested on: A549/ATCC NSCLC
786-0 renal = tested on: 786-0 renal
COLO 205 colon = tested on: COLO 205 colon
DU-145 prostate = tested on: DU-145 prostate
K-562 leukemia = tested on: K-562 leukemia
MALME-3M melanoma = tested on: MALME-3M melanoma
MDA-MB-231 breast = tested on: MDA-MB-231 breast
RXF 393 renal = tested on: RXF 393 renal
SF-268 CNS = tested on: SF-268 CNS
SF-295 CNS = tested on: SF-295 CNS
SF-539 CNS = tested on: SF-539 CNS
UACC-257 melanoma = tested on: UACC-257 melanoma
M14 melanoma = tested on: M14 melanoma

Row | Compound | growth (NCI-H23 lung) | growth (NCI-H226 lung) | growth (NCI-H322M lung) | growth (HOP-62 NSCLC) | growth (NCI-H460 lung) | growth (HOP-92 NSCLC) | growth (NCI-H522 lung) | growth (A549/ATCC NSCLC) | growth (786-0 renal) | growth (COLO 205 colon) | growth (DU-145 prostate) | growth (K-562 leukemia) | growth (MALME-3M melanoma) | growth (MDA-MB-231 breast) | growth (RXF 393 renal) | growth (SF-268 CNS) | growth (SF-295 CNS) | growth (SF-539 CNS) | growth (UACC-257 melanoma) | growth (M14 melanoma)
1 | COc1ccc(-c2csc(NC(=O)CSc3nc(-c4ccccc4)cc(=O)[nH]3)n2)cc1 | 51% | 78.7% | 90.1% | 50.7% | 78.7% | 90.2% | 58% | 64.6% | 67.4% | 56.6% | 76.1% | 42.9% | 60.2% | 83.5% | 86.5% | 77.9% | 53.3% | 78.3% | 77.1% | 59.1%
2 | CN(CCOc1ccc(C#N)cc1)CCOc1ccc(C#N)cc1 | 56.5% | 62% | 87.1% | 46% | 120% | 63.3% | 86.6% | 60.2% | 26.3% | 52.1% | 94.3% | 101% | 76.5% | 71.2% | 53.7% | 103% | 483% | 96.1% | 65.8% | 65.2%
3 | CCCCC(=O)Nc1ncc(Cc2ccc(Cl)cc2)s1 | 90.3% | 82% | 86.8% | 68.8% | 60.7% | 69.7% | 50.1% | 53.1% | 80.7% | 76.5% | 89% | 37.5% | 81.3% | 62.3% | 56.4% | 79.6% | 74.6% | 73.5% | 80.7% | 61.1%
4 | C=C(C)[C@@H]1CC[C@]2(C(=O)NCC#CCN3CCN(C)CC3)CC[C@]3(C)[C@H](CC[C@@H]4[C@@](C)(CCC#N)[C@H](C(=C)C)CC[C@]43C)[C@@H]12 | 75.7% | 57.6% | 74.9% | 65.6% | 26.4% | 8.35% (active) | 68.5% | 49.6% | 54.5% | 57.8% | 57.5% | 2.05% (active) | 56.9% | 42.1% | 39.8% | 62.4% | 94.2% | 66% | 56.7% | 5.09% (active)
5 | Nc1c(C(=O)Nc2ccncc2)sc2nc3c(cc12)CCCCCC3 | 88.6% | 80.4% | 80.6% | 96.6% | 89.9% | 67.1% | 81.6% | 76.7% | 74.6% | 104% | 93.2% | 64% | 108% | 103% | 88.5% | 100% | 82.3% | 79.9% | 91.1% | 100%
6 | O=C(O)CCCN1C(=O)/C(=C/C(Cl)=C/c2ccccc2)SC1=S | 31.3% | 41.9% | 77.2% | 88% | 57.4% | 14.2% | 12.2% | 65% | -11.5% (active) | 11.6% | 18.9% | 14.7% | -2.99% (active) | 38.1% | -16.5% (active) | 56.1% | 49.5% | 10% | 40.8% | 9.62% (active)
7 | CC(C)OC(=O)c1ccc2[nH]c(O)c(C(=Nc3ccc(N(C)C(=O)CN4CCN(C)CC4)cc3)c3ccccc3)c2c1 | -59.9% (active) | 20.1% | -6.59% (active) | -68.8% (active) | -57.9% (active) | 1.36% (active) | -60.6% (active) | -46.7% (active) | -92.4% (active) | -59.4% (active) | -23% (active) | -15.2% (active) | -85% (active) | -71.4% (active) | -96.8% (active) | -32.7% (active) | -26.9% (active) | -95.6% (active) | -64.9% (active) | -85.1% (active)
8 | NC(=O)CCC(C(=O)O)N1C(=O)c2ccc(O)cc2C1=O (stereo not given) | 118% | 107% | 112% | 113% | 109% | 93.2% | 102% | 122% | 111% | 119% | 118% | 72.2% | 157% | 113% | 115% | 111% | 91.7% | 106% | 107% | 108%
9 | CCN1CCN(Cc2cn(CC(=O)Nc3ccc4c(ccn4Cc4ccccc4)c3)nn2)CC1 | 104% | 91.8% | 98.8% | 96% | 114% | 87.6% | 99.9% | 102% | 97.8% | 99.4% | 105% | 94.8% | 99.5% | 91.5% | 111% | 95.9% | 105% | 102% | 103% | 98.7%
10 | CC(=O)n1nc(C(=O)OC(C)C)c2cc(C)c(C)cc21 | 95.2% | 96.4% | 101% | 92.1% | 98.7% | 67.1% | 88.8% | 82.2% | 80.9% | 102% | 105% | 91.1% | 95% | 102% | 118% | 102% | 89.8% | 107% | 92.3% | 93.7%
11 | COc1cc2c(c(OC)c1OC)CCC(c1cccc(C(=O)Nc3cccc(Br)c3)c1)O2 (stereo not given) | 77.5% | 69.9% | 50.9% | 96.8% | 70.5% | 6.24% (active) | 48.8% | 64.5% | 81% | 88.3% | 85.1% | 52.1% | 102% | 17.6% | 78.6% | 67.1% | 64.5% | 99.4% | 74.1% | 73.9%
12 | O=C(O)CNC1=C(Cl)C(=O)c2ccccc2C1=O | 88% | 109% | 103% | 95.4% | 102% | 74.1% | 78.8% | 96.6% | 101% | 113% | 112% | 93.4% | 118% | 83% | 128% | 103% | 92.1% | 123% | 91.1% | 98.3%
13 | COc1ccc2c3c([nH]c2c1)C(=O)c1nc(C)ccc1C3=O | 3.17% (active) | 66.1% | 43.4% | 46.6% | -34.9% (active) | 86% | 56% | -11.9% (active) | 79.7% | 63.2% | -73.2% (active) | 40.7% | -61.8% (active) | 49.8% | 69.9% | 69.5% | 45.8% | 54.8% | 32.7% | 19%
14 | CN[C@]12CC3(C=CC(=O)C=C3)O[C@@]1(Cc1ccc(OC)cc1)N(C)C(=O)N2 | 82.8% | 22.2% | 49.7% | 23.9% | 98.7% | 39.3% | -46.5% (active) | 79.7% | 6.84% (active) | 19% | 85.2% | 7.19% (active) | 11.2% | 76.9% | 43.7% | 66.4% | 103% | 12.2% | 41% | 9.52% (active)
15 | CCN1C(=O)N(CC)C2C1NN=c1s/c(=C\c3ccc(Cl)cc3Cl)c(=O)n12 (stereo not given) | 28.4% | 48.8% | 42.4% | 33.5% | 5.72% (active) | 50.8% | -8.78% (active) | 14.6% | 20.6% | -7.91% (active) | 6% (active) | -83.7% (active) | 50.4% | 12.4% | 61.1% | 42.3% | 12.8% | -12.6% (active) | 68.6% | 13.8%

Source: PubChem BioAssay (NCI)
